Measurements as given in PubChem BioAssay AID1117319 (Southern Research Institute, 2015).
Values joined by “and” are separate entries in the source; they are usually repeats but may differ in a detail not shown here. Equal values may be shown once. Among all 260,000 compounds or so, about 1,500 (0.58%) were called active. Roughly 5% stayed inconclusive and do not appear here.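 The calls were made as follows: active = inhibition above a set limit at one or more doses, reproduced on every date tested; inconclusive = results disagree between test dates, or hit never tested in dose response; inactive = the rest.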 Not all results are given here. Entries with a potency or affinity are not part of this list.

target: Virion infectivity factor (Human immunodeficiency virus type 1 group M subtype B (isolate BH10)) + Virion infectivity factor (Human immunodeficiency virus type 1 group M subtype B (isolate BRU/LAI)) + Virion infectivity factor (Human immunodeficiency virus type 1 group M subtype B (isolate PCV12)) + Virion infectivity factor (Human immunodeficiency virus type 1 group M subtype B (isolate HXB2)) + DNA dC->dU-editing enzyme APOBEC-3G (Homo sapiens) (UniProt P69720+P69721+P69722+P69723+Q9HC16); assay: inhibitors of Vif binding to APOBEC3G peptide, primary screen, biochemical, TR-FRET, GST-Vif 1-94, biotin-A3G peptide, dose response retest (AID 1117319); details: stronger effect = higher value;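 also: Vif residues 1-94 fused to GST binding biotinylated APOBEC3G peptide 110-148; 0% = full assay without inhibitor and 100% = GST in place of GST-Vif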

inhibition, inactive:
C=CCSc1nc2c(c(=O)[nH]c(=O)n2C)n1Cc1ccc(C)cc1 1.91%, CN1c2ccsc2/C(=N/Nc2ccc(F)cc2)CS1(=O)=O 12.5%, CN(C)c1ccc(NC(=O)CSc2nc3ccccc3c(=O)n2CC2CCCO2)cc1 (centres undefined) 1.51%, Cc1cc(NC(=O)CSc2nc3ccccc3c(=O)n2C2CCCC2)no1 3.03%, CCOC(=O)N1CCN(C(=O)CN(CC)S(=O)(=O)c2cc(C)ccc2OC)CC1 -2.01%, CC(=O)Nc1ccc2c3c(ccc([N+](=O)[O-])c13)CC2 1.46%, O=[N+]([O-])c1ccccc1Nc1ccccc1[N+](=O)[O-] -5.54%, COc1ccc(CCC(=O)N2CCCSC2=Nc2ccc(C(C)=O)cc2)cc1 11.6%, O=C(O)c1cccc2c1-c1ccc(Cl)cc1C2 -7.17%, O=C1Cc2cc(O)ccc2O1 -1.58%, Cc1cc2c(OCC(O)CN3CCCC3)cccc2[nH]1 (centres undefined) 2.52%, O=C(CCCc1cccs1)Nc1nc2c(s1)CCCC2 12.6%, CCOC(=O)c1ccc(NS(=O)(=O)c2ccc3c(c2)oc(=O)n3C)cc1 69.3%, CCOC(=O)c1ccc(NS(=O)(=O)c2ccc3[nH]c(=O)[nH]c3c2)cc1 5%, Cc1[nH]ccc(=O)c1OCc1ccccc1 6.47%, O=C(O)c1cc(OCc2ccccc2)cc(OCc2ccccc2)c1 1.18%, CCOc1cc(/C=C2/SC(=S)N(Cc3ccccc3)C2=O)ccc1O 6.48%, Cc1ccc(NC(=O)CSc2nnc(CNC(=O)c3ccco3)n2C)cc1C -4.15%, O=C(COC(=O)C1CC2CCCC(C1)C2=O)NNC(=O)c1ccccc1Br (centres undefined) -2.58%, COC(=O)[C@]1(C)N[C@H](CN(C)S(=O)(=O)c2ccc(C(C)(C)C)cc2)[C@@H]2C(=O)N(C)C(=O)[C@@H]21 3.98%, O=C1/C(=C/c2ccccc2)SC(=S)N1C1CCS(=O)(=O)C1 (centres undefined) -6.69%, Cc1ccc(/C=C2\SC(=S)N(C3CCS(=O)(=O)C3)C2=O)cc1 (centres undefined) 6.18%, Cc1ccc(C(=O)N/C(=C/c2ccco2)C(=O)NC2CCS(=O)(=O)C2)cc1 (centres undefined) -1.97%, O=C1/C(=C/c2cccs2)SC(=S)N1C1CCS(=O)(=O)C1 (centres undefined) 0.42%, Cc1cc(C)n(/N=C/c2ccco2)c(=O)c1C#N 11.3%, Cc1ccc(/C=C2\SC(=S)N(C3CCS(=O)(=O)C3)C2=O)o1 (centres undefined) -0.73%, CC1c2ccccc2N(NC(=O)Cc2ccccc2)C1C (centres undefined) 1.5%, CC(=O)c1ccc(N2CCN(C(=O)c3ccc(OCc4c(C)noc4C)cc3)CC2)cc1 -23.2%, CCn1c(SCC(=O)NNC(=O)Cc2ccccc2)nnc1-c1ccccc1 6.74%, CNc1ccc(OC)cc1-n1cnc(-c2ccc([N+](=O)[O-])cc2)c1 -2.92%, O=C(NCc1ccccn1)C(=O)NCc1ccccn1 5.11%, O=C(NCc1ccccn1)/C(=N/O)c1ccccc1 1.42%, Cn1nc(C(C)(C)C)cc1C(=O)NCc1ccc2c(c1)OCO2 5.42%, O=C(O)c1ccc(COc2ccccc2/C=C2/NC(=O)N(c3cccc(Cl)c3)C2=O)cc1 32.2%, O=C(O)c1cc(-c2ccc(/C=C3\NC(=O)N(c4ccccc4)C3=O)o2)ccc1Cl 25.2%, O=C1N/C(=C/c2cccn2-c2ccccc2)C(=O)N1Cc1ccccc1F 0%, Cc1c(C(=O)O)cccc1-c1ccc(/C=C2/NC(=O)N(c3ccccc3)C2=O)o1 18.3%, N#CC(C#N)=Cc1cccn1-c1ccc(S(N)(=O)=O)cc1 -2.79%, O=C(O)c1ccc(COc2ccc3ccccc3c2/C=C2/NC(=O)N(c3ccccc3)C2=O)cc1 24.9%, N#C/C(=C/c1cccn1-c1cccc(C(=O)O)c1)c1ccc(F)cc1 0.42%, O=C(O)c1cccc(-n2cccc2/C=C2/NC(=O)N(c3ccc(Cl)cc3)C2=O)c1 -7.27%, Cn1c(C(=O)NCc2cccs2)cc2oc3ccccc3c21 2.73%, O=C(NC1(C(F)(F)F)NC(=O)N(CC2CCCCC2)C1=O)c1ccco1 (centres undefined) 9.27%, CCN(C(=O)c1cn(C)c(=O)c2ccccc12)c1ccccc1F -11.6%, Cn1cc(CCNCc2cn[nH]c2-c2ccc(-c3ccccc3)cc2)cn1 -3.24%, CC(C)Cc1cc(C(=O)O)c2ccccc2n1 5.6%, CCn1c(Cc2ccccc2)nnc1SCC(=O)Nc1ccc(C)cc1 -8.39%, CC(C)c1ccc(NC(=O)Cc2cn(C)c3ccccc23)cc1 4.75%, CCc1ccccc1NC(=O)Cc1cn(C)c2ccccc12 -13.9%, Cc1ccc(N(C(=O)Cn2nnc(-c3ccc(C)o3)n2)C(C(=O)NC2CCCC2)c2ccco2)cc1 (centres undefined) 1.99% and -5.57%, Cc1ccc(-c2nnn(CC(=O)N(c3ccccc3)C(C(=O)NC3CCCC3)c3ccco3)n2)o1 (centres undefined) -1.78% and -5.18%, COCCN(Cc1ccc(C)c(Br)c1)C(=O)Cn1cnc(S(=O)(=O)N2CCCC2)c1 27.4%, CC(C)CCNC(=O)c1cccnc1Sc1ccccc1 -0.39%, CN(C)C(CNC(=O)c1ccccc1C(F)(F)F)c1ccco1 (centres undefined) 19%, Cc1ccc(C(C)C)cc1OCCCCN1CCCC1 -6.06%, Cc1ccc(S(=O)(=O)NC(=O)Nc2c(C)cccc2C)cc1 -2.09%, CCOC(=O)/C=C1\SCC(=O)N1CC(=O)NC(C)c1ccccc1 (centres undefined) -4.1%, CCOC(=O)/C=C1\SCC(=O)N1CC(=O)NC(C)C 0.13%, O=C(CSc1nc2ccccc2n1Cc1ccccc1)N/N=C/c1ccccc1C(=O)O -4.24%
